Here are results for eleven compounds from PubChem BioAssay (NCATS).

Experiment [1] in a line: qHTS of pediatric cancer cell lines to identify multiple opportunities for drug repurposing: Primary screen for BT-37 cells (AID 1347094). Also: potency is read from the fitted curve at half-maximal effect. In outline: (§1)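 CRCs from 8- or 11-point titrations (lowest final 0.59 nM NPC, 0.78 nM MIPE). Cell viability: CellTiter-Glo after 48 h incubation, 15 min room-temperature development, luminescence imaging.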
(qHTS replaces the single test concentration by a dilution series.)

The nature of experiment [2]: qHTS of pediatric cancer cell lines to identify multiple opportunities for drug repurposing: Primary screen for SK-N-SH cells (AID 1347098). Also: nearly all actives have a fitted effect of over 65% in size. Also: potency is read from the fitted curve at half-maximal effect. In short, it runs like this: (§2)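 Cells (500-1,000/well) rested 5 h, then received compounds for 48 h; metabolically active cells were measured by CellTiter-Glo luminescence. Final concentrations spanned up to 46 µM (MIPE, 11-point) or 0.59 nM-46 µM (NPC, 8-point) in primary screens, 11-point in follow-ups.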

Experiment [3] can be described thus: qHTS of pediatric cancer cell lines to identify multiple opportunities for drug repurposing: Primary screen for NB1643 cells (AID 1347099). Also: nearly all actives have a fitted effect of over 50% in size. Also: potency is read from the fitted curve at half-maximal effect. In outline: as §1
Experiment [4] is described as follows: qHTS of pediatric cancer cell lines to identify multiple opportunities for drug repurposing: Primary screen for LAN-5 cells (AID 1347100). Also: potency is read from the fitted curve at half-maximal effect. In short, it runs like this: (§3)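 Cells (500-1,000/well) in growth media were settled 5 h at 37 degrees C, then given compounds for 48 h. Viability was read as CellTiter-Glo luminescence. Primary runs used MIPE at 11 points (0.78 nM-46 µM) and NPC at 8 points (0.59 nM-46 µM); follow-ups used 11 points.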

Experiment [5] in a line: qHTS of pediatric cancer cell lines to identify multiple opportunities for drug repurposing: Primary screen for BT-12 cells (AID 1347101). Also: nearly all actives have a fitted effect of over 25% in size. Also: potency is read from the fitted curve at half-maximal effect. In outline: as §2
The nature of experiment [6]: qHTS of pediatric cancer cell lines to identify multiple opportunities for drug repurposing: Primary screen for OHS-50 cells (AID 1347103). Also: nearly all actives have a fitted effect of over 40% in size. Also: potency is read from the fitted curve at half-maximal effect. In short, it runs like this:
as §2

Experiment [7] in a line: qHTS of pediatric cancer cell lines to identify multiple opportunities for drug repurposing: Primary screen for RD cells (AID 1347104). Also: nearly all actives have a fitted effect of over 55% in size. Also: potency is read from the fitted curve at half-maximal effect. In short, it runs like this:
as §1

The nature of experiment [8]: qHTS of pediatric cancer cell lines to identify multiple opportunities for drug repurposing: Primary screen for control Hh wild type fibroblast cells (AID 1347106). Also: nearly all actives have a fitted effect of over 55% in size. Also: potency is read from the fitted curve at half-maximal effect. In short, it runs like this:
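Viability after 48 h compound treatment at 37C, 500-1,000 cells/well, read as ATP luminescence with CellTiter-Glo. Primary screens used 11-point (MIPE, 0.78 nM-46 µM) or 8-point (NPC, 0.59 nM-46 µM) final concentrations; follow-up screens used 11-point dilutions.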

The nature of experiment [9]: qHTS of pediatric cancer cell lines to identify multiple opportunities for drug repurposing: Primary screen for Rh30 cells (AID 1347107). Also: series mostly up to about 46 µM; nearly all actives have a fitted effect of over 75% in size. In outline: as §3
Experiment [10] is described as follows: qHTS of pediatric cancer cell lines to identify multiple opportunities for drug repurposing: Confirmatory screen for NB1643 cells (AID 1347109). Also: potency is read from the fitted curve at half-maximal effect; nearly all actives have a fitted effect of over 45% in size. In short, it runs like this: as §3
Experiment [11] can be described thus: qHTS of pediatric cancer cell lines to identify multiple opportunities for drug repurposing: Confirmatory screen for A673 cells (AID 1347110).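 Also: potency is read from the fitted curve at half-maximal effect; cells exposed to compound for 48 h before the viability read; nearly all actives have a fitted effect of over 65% in size.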 In outline: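 A673 cells seeded at 500-1,000 cells/well, rested 5 h, then dosed; primary MIPE 11-point (0.78 nM to 46 µM), NPC (0.59 nM to 46 µM); confirmatory 11-point. CellTiter-Glo luminescence after 48 h.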
A short description of experiment [12]: qHTS of pediatric cancer cell lines to identify multiple opportunities for drug repurposing: Confirmatory screen for SK-N-MC cells (AID 1347111).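 Also: potency is read from the fitted curve at half-maximal effect; cells exposed to compound for 48 h before the readout; nearly all actives have a fitted effect of over 70% in size.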 In outline:
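Metabolically active cells were quantified by ATP-dependent luminescence (CellTiter-Glo, 15 min at room temperature) following 48 h treatment. Cells had been plated at 500-1,000 per well and settled for 5 h beforehand.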

Experiment [13] in a line: qHTS of pediatric cancer cell lines to identify multiple opportunities for drug repurposing: Confirmatory screen for BT-12 cells (AID 1347112). Also: potency is read from the fitted curve at half-maximal effect; nearly all actives have a fitted effect of over 55% in size. In outline:
as §3

Experiment [14] can be described thus: qHTS of pediatric cancer cell lines to identify multiple opportunities for drug repurposing: Confirmatory screen for LAN-5 cells (AID 1347113). Also: potency is read from the fitted curve at half-maximal effect; nearly all actives have a fitted effect of over 65% in size. In outline:
as §3

Experiment [15] in a line: qHTS of pediatric cancer cell lines to identify multiple opportunities for drug repurposing: Primary screen for U-2 OS cells (AID 1347096). Also: nearly all actives have a fitted effect of over 50% in size. In short, it runs like this:
as §3

A short description of experiment [16]: qHTS of pediatric cancer cell lines to identify multiple opportunities for drug repurposing: Primary screen for Saos-2 cells (AID 1347097). Also: nearly all actives have a fitted effect of over 40% in size. Also: potency is read from the fitted curve at half-maximal effect. In short, it runs like this: as §1
Experiment [17] can be described thus: qHTS of pediatric cancer cell lines to identify multiple opportunities for drug repurposing: Primary screen for Rh18 cells (AID 1347102). Also: nearly all actives have a fitted effect of over 65% in size. In short, it runs like this:
as §3

Experiment [18] can be described thus: qHTS of pediatric cancer cell lines to identify multiple opportunities for drug repurposing: Primary screen for MG 63 (6-TG R) cells (AID 1347105). Also: nearly all actives have a fitted effect of over 50% in size. In short, it runs like this:
as §1

The nature of experiment [19]: qHTS of pediatric cancer cell lines to identify multiple opportunities for drug repurposing: Primary screen for NB-EBc1 cells (AID 1347095). Also: potency is read from the fitted curve at half-maximal effect. In short, it runs like this: as §1
Experiment [20] in a line: qHTS of pediatric cancer cell lines to identify multiple opportunities for drug repurposing: Primary screen for Rh41 cells (AID 1347108).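 Also: series mostly up to about 46 µM; luminescence drop marks cytotoxic hits; nearly all actives have a fitted effect of over 70% in size.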 In short, it runs like this:
as §1

Several values for one entry are separate records, joined by “and”; a condition that tells them apart may be missing. Equal values may be shown once. Records with an inconclusive call do not appear. Unmarked numbers belong to inactive results. Activity calls are given as the source filed them. Calls follow the shape of the dose curve; as a rule, active = well fitted curve in the direction sought with a large enough effect; inconclusive = small, poorly fitted or top-dose-only effect, or another doubt; inactive = no such curve, though single readings can be large; an effect the other way counts as inactive or inconclusive.

In the case of `C[C@H]1O[C@@H](O[C@H]2[C@@H](O)C[C@H](O[C@H]3[C@@H](O)C[C@H](O[C@H]4CC[C@@]5(C)[C@H](CC[C@@H]6[C@@H]5CC[C@]5(C)[C@@H](C7=CC(=O)OC7)CC[C@]65O)C4)O[C@@H]3C)O[C@@H]2C)C[C@H](O)[C@@H]1O`, the Potency is 0.0098 µM (active) in experiment [1]; 86.4 nM (active) in experiment [2]; 0.0299 µM (active) in experiment [3]; 0.0473 µM (active) in experiment [4]; 0.0219 µM (active) in [5]; 0.011 µM (active) in experiment [6]. The Potency in experiment [7] is 0.0075 µM (active); in experiment [8] it was 0.841 µM (active); in [10], 0.329 µM (active); in experiment [11], 0.465 µM (active); in experiment [12] it was 0.131 µM (active); in experiment [13], 0.185 µM (active). The Potency in experiment [14] was 0.233 µM (active). For the same compound, in [9], the Potency result was “inactive”.
Take `O=C(O)C(=O)c1cn(Cc2ccccc2)c2ccc(-c3ccc(OC(F)(F)F)cc3)cc12`: the Potency result in experiment [1], in experiment [15], in [2], in [4], in experiment [5] and in [17] was “inactive” each time. The Potency result in [18], in [8] and in experiment [9] was “inactive” in each case. Besides, the Potency in experiment [16] and in [3] was 23.5 µM (active) each time.
For the compound `CCC(=O)C(CC(C)N(C)C)(c1ccccc1)c1ccccc1` (configuration not stated), the Potency result in experiment [19], in experiment [3], in experiment [4], in experiment [17], in experiment [8] and in experiment [9] was “inactive” each time. Further, in experiment [6], the Potency is 22.5 µM (active).
Consider `Oc1ccc(Cl)cc1Cc1ccccc1`, for which the Potency result in [15], in experiment [3], in [5], in experiment [17], in [8] and in [9] was “inactive” each time. Also, the Potency entry in [20] is “inactive”. The Potency is 24.6 µM (active) and 23.7 µM (active) in experiment [16]; 35.8 µM (active) and 17.2 µM (active) in experiment [2]; 25.6 µM (active) in experiment [6].
For `Clc1ccc(COC(Cn2ccnc2)c2ccc(Cl)cc2Cl)cc1` (configuration not stated), the Potency result in [15], in experiment [17], in experiment [18], in experiment [8] and in experiment [9] was “inactive” each time. For the same compound, the values for the Potency in experiment [3] and in experiment [5] were 26.6 µM (active) and 15.5 µM (active), respectively.
As for `Oc1ccccc1-c1ccccc1`, the Potency result in experiment [1], in [19], in [2], in [3], in [4] and in experiment [5] was “inactive” in each case. The Potency entry in [17], in experiment [6], in experiment [7], in [18], in [8] and in experiment [9] was “inactive” in each case. Moreover, the Potency result in [20] was “inactive”.
For `c1ccc2c(c1)OCC(C1=NCCN1)O2` (configuration not stated), the Potency in [16] was 23.7 µM (active); in experiment [2], 13700 nM (active); in [3], 23.7 µM (active); in experiment [4], 26.6 µM (active); in experiment [5], 19.5 µM (active); in [7], 21.1 µM (active). Moreover, the Potency entry in experiment [9] is “inactive”.
On to `Cc1ccc2c(c1)C1CN(C)CCC1N2` (configuration not stated), for which the Potency entry in experiment [1], in experiment [2], in experiment [3], in experiment [4], in experiment [5] and in [17] was “inactive” throughout. Also, the Potency result in experiment [6], in experiment [7], in experiment [18], in experiment [8], in [9] and in experiment [20] was “inactive” throughout.
For the compound `CCOC(=O)C1(c2ccccc2)CCN(CCC(C#N)(c2ccccc2)c2ccccc2)CC1`, the Potency in [19] was 18.8 µM (active); in experiment [6], 12.3 µM (active). The Potency result in experiment [15], in experiment [2] and in experiment [8] was “inactive” in each case.
`C=C1C[C@@H]2[C@H](CC[C@]3(C)C(=O)CC[C@@H]23)[C@@]2(C)C=CC(=O)C=C12`: the Potency result in experiment [19], in experiment [2], in experiment [3], in experiment [4], in experiment [17] and in experiment [7] was “inactive” throughout. Moreover, the Potency entry in [18], in experiment [8], in [9] and in [20] was “inactive” each time.
As for `CN(C)[C@@H]1C(=O)C(C(N)=O)=C(O)[C@@]2(O)C(=O)C3=C(O)c4c(O)cccc4[C@@](C)(O)[C@H]3C[C@@H]12`, the Potency result in [19], in experiment [16], in [2], in experiment [4], in experiment [17] and in experiment [6] was “inactive” in each case. Besides, the Potency result in experiment [7], in [18], in [8], in [9] and in experiment [20] was “inactive” each time.
